Data from the supplement of paper PMC11219838.
Values without a mark were called inactive.

Test system: Meloidogyne hapla J2
Assay: proportion of mobile M. hapla J2 relative to DMSO control (fraction of DMSO control); higher = more viable, less nematicidal, active = 0.7 or less
Settings: 60 µM; 5 days; temperature: 20 °C
Experimental: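 DODA library (846 commercial 1,3,4- and 1,2,4-oxadiazole compounds plus commercial nematicide controls) screened at a single dose of 60 µM (0.6% DMSO) in 96-well plates, two biological replicates. Read-outs: C. elegans N2 L1 survival/reproduction score at day 6, 20 °C (0: 0-10 worms, 1: 11-20, 2: 21-50, 3: >50, 4: overgrown/starved). C. elegans daf-2 dauer, D. dipsaci and M. hapla J2 mobility at day 5, 20 °C, and P. penetrans mobility at day 5, 20 °C, each relative to DMSO controls. M. hapla egg hatching at day 12, 25 °C, relative to the mean of 8 DMSO wells on the same plate.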

SMILES	proportion of mobile M. hapla J2
CC(C)NC(=O)N1CC(=O)N(c2cc(Cl)cc(Cl)c2)C1=O [iprodione]	1.03
CNC(=O)O/N=C(\SC)C(=O)N(C)C [oxamyl]	0.936
O=C(NCCc1ncc(C(F)(F)F)cc1Cl)c1ccccc1C(F)(F)F [fluopyram]	0.653 (active)
CC[C@H](C)[C@H]1O[C@]2(C=C[C@@H]1C)C[C@@H]1C[C@@H](C/C=C(\C)[C@@H](O[C@H]3C[C@H](OC)[C@@H](O[C@H]4C[C@H](OC)[C@@H](O)[C@H](C)O4)[C@H](C)O3)[C@@H](C)/C=C/C=C3\CO[C@@H]4[C@H](O)C(C)=C[C@@H](C(=O)O1)[C@]34O)O2.CO[C@H]1C[C@H](O[C@H]2[C@H](C)O[C@@H](O[C@@H]3/C(C)=C/C[C@@H]4C[C@@H](C[C@]5(C=C[C@H](C)[C@@H](C(C)C)O5)O4)OC(=O)[C@@H]4C=C(C)[C@@H](O)[C@H]5OC/C(=C\C=C\[C@@H]3C)[C@]54O)C[C@@H]2OC)O[C@@H](C)[C@@H]1O [abamectin]	1.03
